This is part of a sample that, as a whole, favours compounds with a hit. Of some 83,000 tested, about 20% had one in any assay.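 48-hour exposure, single concentration, 96-well plates; percent growth endpoint where 0 means no net growth. Active: below 10.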 Active and inactive are the calls of the source.
test system: HL-60(TB) leukemia; experiment: NCI-60 one-dose screen, 48 h (100 = growth as untreated, 0 = no growth, -100 = all killed); details: 10 µM unless noted

Row | SMILES | growth
1 | O=C(O)c1cn(C2CC2)c2cc(N3CCN(C(=O)C[n+]4cccc5ccccc54)CC3)c(F)cc2c1=O | 99.1% (inactive)
2 | Oc1c(Cl)cc(Cl)cc1C(c1cc(Cl)cc(Cl)c1O)C(Cl)(Cl)Cl | 1.53% (active)
3 | CCNC(=O)c1[nH]cc(-c2ccc(OC)cc2)c1-c1cc(OC)c(OC)c(OC)c1 | 5.15% (active)
4 | N=c1ccn2c(n1)O[C@@H]1[C@@H](O)[C@H](CO)O[C@@H]12 | 84% (inactive)
5 | COc1ccc(N2CCN(CC(=O)N3CCN(c4nnc(-c5ccc(Cl)cc5)c(-c5ccc(Cl)cc5)n4)CC3)CC2)cc1 | -19.9% (active)
6 | O=S(=O)(c1ccc(NC(=S)NCc2cccnc2)cc1)N1CCCCC1 | 64.9% (inactive)
7 | FC(F)(F)c1cn(CCN2CCOCC2)c2ncnc(Cl)c12 | -68.6% (active)
8 | CC1=C[C@H]2c3c(c(O)c(O)c4oc5c(C)cccc5c(=O)c34)[C@H](c3cc(O)c(O)c4oc5c(C)cccc5c(=O)c34)[C@H]2C(C)(C)C1 | -14.5% (active)
9 | COC(=O)c1cc2cc(-c3ccc(OC)cc3)cnc2[nH]1 | -2.68% (active)
10 | C=CCn1c(-c2ccc(-c3nc4ccc(C)cc4[nH]3)cc2)n[nH]c1=S | 110% (inactive)
11 | COc1ccc(-c2nc3c(ncc4ccc(=O)[nH]c43)s2)cc1 | 80.1% (inactive)
12 | CCOC(=O)c1c2c(c(C)n1Cc1ccc(OC)cc1)-c1nc(N)ncc1CC2 | 68.8% (inactive)
13 | COc1cc2cc(Oc3ccc(NC(=O)Nc4ccc(Cl)c(C(F)(F)F)c4)cc3)c(C)nc2cc1OC | -40.6% (active)
14 | CCCCCCCCN(CCCCCCCC)CC(O)c1cc(Cl)ccc1OC (stereo not given) | 73.4% (inactive)
15 | COc1ccc(C2NC3=C(CCCC3)C(C#N)(C#N)C2(C#N)C#N)cc1 (stereo not given) | 41.3% (inactive)
16 | CCCCC(NC(=O)CN1C(=O)/C(=C/C(C)=C/c2ccccc2)SC1=S)C(=O)O (stereo not given) | 113% (inactive)
17 | COc1cccc(/C=C/C(=O)c2sc(Nc3ccc(O)cc3)nc2C)c1 | 78.8% (inactive)
18 | CCC(c1ccccc1)c1noc(CCN(CC)CC)n1 (stereo not given) | 77.3% (inactive)
19 | O=C1Nc2ccc(F)cc2/C1=C\c1nc(-c2ccccc2F)n2ccccc12 | 120% (inactive)
20 | Cc1cccc2c(N)c3ccccc3nc12 | 9.2% (active)

Row | SMILES | growth
21 | COC(=O)C1(C)Cc2cc(OC(C)=O)c(OC(C)=O)cc2N1 (stereo not given) | 19.8% (inactive)
22 | ClCc1cccc(CSc2ncnc3c2ncn3Cc2cccc(CCl)c2)c1 | 23.7% (inactive)
23 | S=c1[nH]c(=S)c2c(-c3ccccc3)c(-c3ccccc3)oc2[nH]1 | 94.9% (inactive)
24 | NC1CCN(c2nc(Nc3cccc(C(F)(F)F)c3)c3c(=O)[nH]ccc3n2)CC1 | -61.2% (active)
25 | CNC(=O)c1cc(Oc2ccc3nc(NC(=O)Nc4ccc(C(F)(F)F)cc4)sc3c2)ccn1 | 120% (inactive)
26 | CC1CCCN(CCCCCOc2ccc3oc4ccccc4c(=O)c3c2)C1 (stereo not given) | 45.5% (inactive)
27 | Nc1ccc2c(c1)C(=O)c1cc(Cl)c(Cl)cc1-2 | 76.2% (inactive)
28 | CCCCCCCCCCCC[n+]1c(C)cc(N)c2ccccc21 | -44.4% (active)
29 | c1ccc(-c2nc3ccccc3[nH]2)c(OCCCCCOc2ccccc2-c2nc3ccccc3[nH]2)c1 | 22% (inactive)
30 | c1c(-c2cc(C3CC3)[nH]n2)n[nH]c1C1CC1 | 78.4% (inactive)
31 | C=C1C(=O)O[C@H]2[C@H]1CC/C(COC(=O)NCc1ccc(Cn3c(=O)sn(-c4ccccc4)c3=O)cc1)=C\CC[C@@]1(C)O[C@@H]21 | -25.2% (active)
32 | O=C1NC(=O)c2ncccc21 | 115% (inactive)
33 | CCCSc1ccc2nc(NC(=O)OC)[nH]c2c1 | 7.7% (active)
34 | Cn1cc(-c2ccc(F)c(C(F)(F)F)c2)nc1C1CCN(c2ncnc3[nH]ncc23)CC1 | 84.7% (inactive)
35 | CCSc1nc2ccccc2o1 | 97.5% (inactive)
36 | O=C(O)c1occ(Cl)c1Cl | 75.3% (inactive)
37 | C#CCCCCCCC[C@@H]1OC(=O)[C@H]([C@@H](C)CC)NC(=O)[C@H]([C@@H](C)CC)NC(=O)CC(=O)[C@@H]1C | 103% (inactive)
38 | C[C@@H](Oc1cc(-c2cnn(C3CC4(CNC4)C3)c2)cnc1N)c1c(Cl)ccc(F)c1Cl | -1.19% (active)
39 | Oc1ccc([S+](c2ccc(O)cc2)c2ccc(O)cc2)cc1 | 110% (inactive)
40 | CC(=O)OCCC/C(=C\c1ccc2ccccc2c1)[N+](=O)[O-] | -61% (active)

Reference: PubChem BioAssay (NCI)
